# From PubChem BioAssay
# Rows were chosen to be rich in hits. Some 0.82% of all compounds tested hit in one or more screens of this group.
# Cardiac RTF inh – cardiac RTF calcium desensitization | P19429+P45379 | 340,000 compounds, 0.12% hits | inhibition, % at 7.15 µM | IANBD-labeled cardiac RTF, Ca2+ fluorescence;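 active = inhibition above the mean inhibition of all tested compounds plus 3 SD, cut at about 17% in these data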;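 also: assay run at fixed EC70 calcium of 1.6 mM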
# cardiac RTF act – cardiac RTF calcium sensitization | AID 493008 | 340,000 compounds, 0.24% hits | activation, % at 7.2 µM | P19429+P45379 | IANBD-labeled TnC RTF fluorescence at EC20 calcium; 0% EC20 calcium, 100% full calcium;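 active = activation above the mean over all tested compounds plus 3 SD, cut at about 30% in these data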;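 also: rise in fluorescence read as greater calcium sensitivity of cardiac thin filaments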
# Keap1-Nrf2 PPI – inhibitors of human Keap1-Nrf2 protein-protein interaction; Q14145; Keap1 Kelch-Nrf2 peptide fluorescence polarization, 1536-well; inhibition, % at 9.4 µM; 340,000 compounds, 0.15% hits; in the data active = inhibition above about 12%;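 also: human Keap1 Kelch domain with fluorescein labeled Nrf2 9mer peptide probe; 0% = neutral control wells and 100% = peptide positive control; higher means more block of Keap1 binding to Nrf2 peptide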
# LANA DNA inh – blocks KSHV LANA C-terminal domain binding to DNA | 340,000 compounds, 0.078% hits | MBP-C-LANA/FAM-LBS DNA binding, fluorescence polarization | inhibition, % at 9 µM;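 active = highest replicate inhibition at or above 60% at 9 µM, even if other replicates fall short; inactive = all replicates below 60% inhibition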;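 also: 0% = neutral control wells and 100% = 4 µM acridine orange control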
# eLon inh – inhibitors of E. coli Lon protease | inhibition, % at 7.94 µM | P0A9M0 | 360,000 compounds, 0.42% hits | purified E. coli Lon protease, fluorescence polarization; in the data active = inhibition above about 13%, passing the limit was not always enough;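 also: 0% = enzyme with probe and DMSO and 100% = no enzyme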
# eLon confirm – E. coli Lon inhibition confirmation. shares compounds with eLon inh. purified E. coli Lon, fluorescence polarization. inhibition, % at 7.94 µM. 1,400 compounds, 31% hits. AID 602230; in the data active = inhibition above about 16%;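 also: 0% = enzyme with probe and DMSO and 100% = no enzyme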
# Active calls of the source: *; i = inactive; . = no result shown; + = active, no number.
SMILES,Cardiac RTF inh,cardiac RTF act,Keap1-Nrf2 PPI,LANA DNA inh,eLon inh,eLon confirm
CC1CCN(C(=O)C2CCN(c3ncnc4c3nc3n4CCCCC3)CC2)CC1,4,-4,2,-1,20*,-1
COc1ccc(NC(=O)CN(C)S(=O)(=O)c2ccc3c(c2)CC(C)N3C(C)=O)cc1OC (stereo unspecified),-2,-3,0,0,0,.
O=C(COc1ccc(F)cc1)NCC1(N2CCCCC2)CCCCC1,5,-4,-6,-1,2,.
CCOc1ccc(CNC(=O)CN2C(=O)CSc3ccc(S(=O)(=O)N4CCOCC4)cc32)cc1OC,-9,3,4,1,64*,0
CC(C)C[C@H]1CN(CCCC[C@@H]2CNC(=O)C(=O)N2CCc2ccccc2)C(=O)C(=O)N1CCc1ccc(O)cc1,.,.,.,.,-5,.
CC(=O)Nc1ccc(-c2ccnc3c2CC(C(=O)Nc2cccc(C(F)(F)F)c2)O3)cc1 (stereo unspecified),.,.,.,.,3,.
C=CCn1c(=O)[nH]c2nc3cc(N=CN(C)C)c(C)cc3nc2c1=O,-141,131*,-1,23,158*,+
COc1ccccc1C/C(N)=N/OC(=O)c1ccco1,-2,-1,1,-1,-9,.
CCOc1cc(C2C3=C(CC(C)(C)CC3=O)N(C)C3=C2C(=O)CC(C)(C)C3)ccc1O,-3,0,0,0,-2,.
Cn1c2ccccc2c2cc(/C=N/NC(=O)c3ccc(N)cc3)ccc21,-1,-5,-3,0,20*,2
O=S(=O)(NCCN1CCOCC1)c1ccc(Cl)c(Cl)c1,-3,-3,-8,0,16*,-1
N#CC1=C(N)C(C#N)(C#N)[C@H](c2cccnc2)[C@H]2CN(C(=O)OCc3ccccc3)CC=C12,-2,2,-6,4,7,.
Cc1ccc(C(=O)Nc2ccccc2Cl)cc1,-6,3,-5,0,4,.
COc1ccc(NS(=O)(=O)c2cc(OC)ccc2OC)cc1,3,3,0,0,-6,.
COc1ccccc1N(CC(=O)NC1CCCC1)C(=O)CCC(=O)Nc1ccccn1,-17,-3,6,1,18*,-18
COc1ccc(C(NC(C)=O)c2cc(Cl)c3cccnc3c2O)cc1 (stereo unspecified),-4,-3,-5,3,3,.
CC(=O)Nc1ccc(NC(=O)C(C)OC(=O)c2ccc(S(=O)(=O)N3CCCCC3)cc2)cc1 (stereo unspecified),3,-3,4,-2,67*,5
CCN(CC)c1ccc2cc(C(N)=O)c(=O)oc2c1,-11,15,-17,3,-92,.
COC(=O)[C@H](C)NC(=O)NCCC1=CCCCC1,-9,-4,1,-3,24*,9
CC1OC23CCCCC2C(C#N)(C(=N)O3)C1(C#N)C#N (stereo unspecified),-9,10,5,8,-11,.
CC1=Nc2ccc(C)c3nc(C)cc(c23)N1c1ccc(C)cc1,-20,0,6,-1,-10,.
CCN(C(=O)COC(=O)C(c1ccccc1)c1ccccc1)c1c(N)n(Cc2ccccc2)c(=O)[nH]c1=O,0,9,-6,1,25*,-2
COC(=O)c1ccccc1C(=O)c1c(C)cc(C)cc1C,.,.,.,.,-4,.
CCC(=O)NC(c1cccs1)c1ccc2cccnc2c1O (stereo unspecified),-25,3,1,1,21*,1
CSCCC(NS(=O)(=O)c1ccc(Br)cc1)C(=O)OCC(=O)NC1CC1 (stereo unspecified),-14,0,-3,0,-15,.
COc1ccc(NC(=O)C2(C)Cc3c(-c4cccc(NC(C)=O)c4)ccnc3O2)cn1 (stereo unspecified),.,.,.,.,28*,2
c1ccc2c(c1)CCCN2Cc1nnc2n1CCCCC2,-54,37*,5,21,66*,-42
O=C(c1[nH]ncc1-c1ccccc1)C1CO1 (stereo unspecified),-13,12,1,-2,50*,21*
COc1ccc(C2Nc3ccccc3NC3=C2C(=O)CC(C)(C)C3)cc1 (stereo unspecified),-61,4,4,18,64*,10
Cn1ccnc1C(O)c1ccccc1 (stereo unspecified),0,-4,-1,0,9,.
